# Assay results: article PMC7862700, “An all-to-all approach to the identification of sequence-specific readers for epigenetic DNA modifications on cytosine”
# Experiments:
# Experiment in all cases: DAPPL (digital affinity profiling via proximity ligation, sequencing); 10 mM Tris-HCl pH 7.5, 50 mM NaCl, 1 mM DTT, 4% glycerol, room temperature, 30 min; GST-TFs on glutathione beads, 16-mer random dsDNA library, 0.1% formaldehyde crosslink after washing; high values mean tight binding
# FEV = biological target: T1, FEV (Homo sapiens, UniProt Q99581 1-238); details: protein: recombinant; tags: N-terminal GST; dsDNA, one strand shown
# T1 sequence: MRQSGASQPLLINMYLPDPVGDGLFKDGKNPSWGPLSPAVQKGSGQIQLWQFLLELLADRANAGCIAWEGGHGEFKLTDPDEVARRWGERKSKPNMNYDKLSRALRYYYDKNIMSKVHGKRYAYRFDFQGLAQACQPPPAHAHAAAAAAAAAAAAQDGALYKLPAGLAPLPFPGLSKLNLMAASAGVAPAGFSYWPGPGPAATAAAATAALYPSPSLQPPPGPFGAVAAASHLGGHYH
# Procedure, shortened: (§1)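 Pools were built from human transcription factors expressed in yeast as GST fusions, captured on glutathione beads and DNA-barcoded, along with a tag-only sample. Incubation with 200 nmole of a 16-mer random double-stranded DNA library lasted 30 min at room temperature in Tris/NaCl/DTT/glycerol buffer, and was followed by washing, 0.1% formaldehyde crosslinking, proximity ligation, PCR amplification and Illumina NextSeq500 sequencing. Binding signal is the quotient of each hexamer's read frequency for a factor and its frequency for the tag-only sample.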
# ETV5 = ETV5 (Homo sapiens, UniProt P41161 1-510); details: protein: recombinant; tags: N-terminal GST; dsDNA, one strand shown
# Chain of ETV5 (P41161 whole entry): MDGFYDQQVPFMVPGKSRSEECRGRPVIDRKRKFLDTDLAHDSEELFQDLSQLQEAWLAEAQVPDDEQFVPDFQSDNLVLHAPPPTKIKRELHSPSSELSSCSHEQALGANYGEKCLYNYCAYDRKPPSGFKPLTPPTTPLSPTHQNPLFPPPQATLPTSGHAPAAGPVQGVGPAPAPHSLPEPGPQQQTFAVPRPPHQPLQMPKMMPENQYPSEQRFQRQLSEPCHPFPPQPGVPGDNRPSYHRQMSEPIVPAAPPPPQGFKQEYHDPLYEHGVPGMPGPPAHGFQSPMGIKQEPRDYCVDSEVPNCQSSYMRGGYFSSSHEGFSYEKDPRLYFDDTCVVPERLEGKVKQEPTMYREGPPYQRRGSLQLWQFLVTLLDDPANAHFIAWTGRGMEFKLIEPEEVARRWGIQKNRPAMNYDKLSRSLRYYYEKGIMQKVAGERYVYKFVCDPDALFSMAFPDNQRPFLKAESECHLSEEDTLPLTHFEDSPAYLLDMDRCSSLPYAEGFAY
# Procedure, shortened: as §1
# HSF1 = HSF1 (Homo sapiens, UniProt Q00613 1-529); details: protein: recombinant; tags: N-terminal GST; chain copies: 3; dsDNA, one strand shown
# Chain of HSF1 (Q00613 whole entry): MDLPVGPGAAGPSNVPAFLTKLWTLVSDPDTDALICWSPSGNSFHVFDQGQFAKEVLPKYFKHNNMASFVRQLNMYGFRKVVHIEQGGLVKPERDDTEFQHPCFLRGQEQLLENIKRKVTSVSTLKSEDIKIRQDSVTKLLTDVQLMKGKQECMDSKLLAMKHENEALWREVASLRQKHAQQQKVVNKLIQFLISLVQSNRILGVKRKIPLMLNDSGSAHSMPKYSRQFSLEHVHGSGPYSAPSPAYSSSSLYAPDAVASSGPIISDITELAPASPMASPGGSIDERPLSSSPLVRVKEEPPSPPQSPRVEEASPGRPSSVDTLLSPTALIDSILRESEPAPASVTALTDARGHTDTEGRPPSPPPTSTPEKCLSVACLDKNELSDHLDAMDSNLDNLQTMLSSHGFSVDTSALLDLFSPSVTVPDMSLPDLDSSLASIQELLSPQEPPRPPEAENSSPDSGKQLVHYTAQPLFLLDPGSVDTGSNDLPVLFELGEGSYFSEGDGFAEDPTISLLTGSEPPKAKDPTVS
# Procedure, shortened: as §1
# SPIC = biological target: T2, SPIC (Homo sapiens, UniProt Q8N5J4 1-248); details: protein: recombinant; tags: N-terminal GST; dsDNA, one strand shown
# T2 sequence: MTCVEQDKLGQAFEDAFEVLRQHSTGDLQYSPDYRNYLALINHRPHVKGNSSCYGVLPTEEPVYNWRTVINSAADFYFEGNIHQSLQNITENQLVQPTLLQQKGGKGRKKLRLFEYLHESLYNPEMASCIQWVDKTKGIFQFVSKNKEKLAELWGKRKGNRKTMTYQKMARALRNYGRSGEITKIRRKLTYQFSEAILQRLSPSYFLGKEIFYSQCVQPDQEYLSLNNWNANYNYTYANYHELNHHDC
# Procedure, shortened: as §1
# ELF4 = ELF4 (Homo sapiens, UniProt Q99607 1-663); details: protein: recombinant; tags: N-terminal GST; dsDNA, one strand shown
# Chain of ELF4 (Q99607 whole entry): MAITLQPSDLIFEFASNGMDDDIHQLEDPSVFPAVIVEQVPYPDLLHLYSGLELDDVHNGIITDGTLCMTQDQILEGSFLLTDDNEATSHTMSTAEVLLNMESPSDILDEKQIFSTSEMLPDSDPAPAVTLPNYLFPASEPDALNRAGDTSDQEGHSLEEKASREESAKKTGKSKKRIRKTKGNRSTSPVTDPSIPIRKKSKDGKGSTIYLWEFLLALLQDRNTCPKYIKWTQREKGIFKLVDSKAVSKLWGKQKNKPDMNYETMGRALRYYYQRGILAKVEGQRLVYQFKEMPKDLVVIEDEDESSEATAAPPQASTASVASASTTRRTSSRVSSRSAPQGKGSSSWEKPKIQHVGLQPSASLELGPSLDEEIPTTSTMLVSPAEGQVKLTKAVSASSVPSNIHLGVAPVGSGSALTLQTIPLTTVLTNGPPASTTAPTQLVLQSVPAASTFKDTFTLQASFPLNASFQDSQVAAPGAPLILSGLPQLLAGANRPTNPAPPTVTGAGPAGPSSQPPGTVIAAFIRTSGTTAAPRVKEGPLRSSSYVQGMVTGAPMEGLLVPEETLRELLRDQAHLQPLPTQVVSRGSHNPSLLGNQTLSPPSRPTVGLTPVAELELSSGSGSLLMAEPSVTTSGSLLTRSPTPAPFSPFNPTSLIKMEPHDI
# Procedure, shortened: as §1
# ELK4 = biological target: T3, ELK4 (Homo sapiens, UniProt P28324-2 1-405); details: protein: recombinant; tags: N-terminal GST; dsDNA, one strand shown
# T3 sequence: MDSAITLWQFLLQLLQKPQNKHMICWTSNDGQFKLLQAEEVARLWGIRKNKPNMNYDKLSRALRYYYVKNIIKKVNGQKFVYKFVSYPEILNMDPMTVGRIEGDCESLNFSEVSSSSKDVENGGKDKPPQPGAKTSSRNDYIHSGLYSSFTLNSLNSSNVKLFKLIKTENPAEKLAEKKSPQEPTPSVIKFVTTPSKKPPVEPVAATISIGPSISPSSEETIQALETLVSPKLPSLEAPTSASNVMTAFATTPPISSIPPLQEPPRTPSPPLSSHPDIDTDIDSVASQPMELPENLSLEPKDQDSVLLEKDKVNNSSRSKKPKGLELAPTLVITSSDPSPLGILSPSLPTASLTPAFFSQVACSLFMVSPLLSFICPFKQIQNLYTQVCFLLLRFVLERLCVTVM
# Procedure, shortened: as §1
# ETV2 = biological target: T4, ETV2 (Homo sapiens, UniProt O00321 1-342); details: protein: recombinant; tags: N-terminal GST; dsDNA, one strand shown
# T4 sequence: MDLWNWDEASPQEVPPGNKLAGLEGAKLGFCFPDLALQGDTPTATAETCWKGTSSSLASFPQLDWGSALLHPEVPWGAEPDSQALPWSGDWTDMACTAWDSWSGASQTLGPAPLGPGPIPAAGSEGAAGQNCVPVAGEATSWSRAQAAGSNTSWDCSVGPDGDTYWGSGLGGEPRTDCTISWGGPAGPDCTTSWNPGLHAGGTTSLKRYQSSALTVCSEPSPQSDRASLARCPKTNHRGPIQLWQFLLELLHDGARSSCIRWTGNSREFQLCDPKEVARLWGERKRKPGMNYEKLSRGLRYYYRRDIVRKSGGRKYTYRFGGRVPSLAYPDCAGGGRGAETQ
# Procedure, shortened: as §1
# ELF3 = biological target: T5, ELF3 (Homo sapiens, UniProt P78545 1-371); details: protein: recombinant; tags: N-terminal GST; dsDNA, one strand shown
# T5 sequence: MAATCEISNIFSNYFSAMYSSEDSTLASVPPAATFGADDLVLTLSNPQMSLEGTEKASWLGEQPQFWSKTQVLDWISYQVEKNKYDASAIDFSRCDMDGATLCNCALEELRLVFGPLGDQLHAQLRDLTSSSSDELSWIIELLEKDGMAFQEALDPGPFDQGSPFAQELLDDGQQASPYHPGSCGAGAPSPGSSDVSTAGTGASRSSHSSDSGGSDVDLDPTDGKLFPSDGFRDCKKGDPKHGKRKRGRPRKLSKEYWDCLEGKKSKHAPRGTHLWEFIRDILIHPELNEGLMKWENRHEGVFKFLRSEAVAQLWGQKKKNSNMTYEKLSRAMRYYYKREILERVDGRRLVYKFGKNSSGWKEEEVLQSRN
# Procedure, shortened: as §1
# CRX = CRX (Homo sapiens, UniProt O43186 1-299); details: protein: recombinant; tags: N-terminal GST; dsDNA, one strand shown
# Chain of CRX (O43186 whole entry): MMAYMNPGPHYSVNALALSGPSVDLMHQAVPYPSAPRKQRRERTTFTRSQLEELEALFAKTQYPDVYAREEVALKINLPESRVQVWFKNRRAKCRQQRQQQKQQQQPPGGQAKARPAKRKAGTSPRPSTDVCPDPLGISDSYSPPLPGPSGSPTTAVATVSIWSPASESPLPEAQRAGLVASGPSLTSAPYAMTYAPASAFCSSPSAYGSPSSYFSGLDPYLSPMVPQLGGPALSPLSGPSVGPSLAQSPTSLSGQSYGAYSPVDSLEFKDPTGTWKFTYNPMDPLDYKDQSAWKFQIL
# Procedure, shortened: as §1
# ETV1 = ETV1 (Homo sapiens, UniProt P50549 1-477); details: protein: recombinant; tags: N-terminal GST; dsDNA, one strand shown
# Chain of ETV1 (P50549 whole entry): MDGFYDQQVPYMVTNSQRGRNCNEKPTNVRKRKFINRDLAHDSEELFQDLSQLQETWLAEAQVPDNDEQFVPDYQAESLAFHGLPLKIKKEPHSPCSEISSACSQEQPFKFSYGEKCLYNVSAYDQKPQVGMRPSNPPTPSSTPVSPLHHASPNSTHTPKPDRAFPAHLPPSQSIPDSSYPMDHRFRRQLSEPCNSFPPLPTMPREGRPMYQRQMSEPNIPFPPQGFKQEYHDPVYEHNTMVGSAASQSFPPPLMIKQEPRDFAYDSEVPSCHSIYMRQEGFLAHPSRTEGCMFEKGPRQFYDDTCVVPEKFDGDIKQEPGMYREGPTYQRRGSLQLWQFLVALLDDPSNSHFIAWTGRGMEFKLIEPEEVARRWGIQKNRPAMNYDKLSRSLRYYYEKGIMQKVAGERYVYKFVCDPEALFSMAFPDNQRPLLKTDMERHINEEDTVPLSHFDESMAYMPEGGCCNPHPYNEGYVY
# Procedure, shortened: as §1
sequence,measurement,setting,value
CCTCAA,binding signal,FEV,"1.42 fold enrichment (6-mer frequency, TF over GST control)"
same,binding signal,ETV5,"1.42 fold enrichment (6-mer frequency, TF over GST control)"
same,binding signal,HSF1,"1.2 fold enrichment (6-mer frequency, TF over GST control)"
same,binding signal,SPIC,"1.46 fold enrichment (6-mer frequency, TF over GST control)"
same,binding signal,ELF4,"1.38 fold enrichment (6-mer frequency, TF over GST control)"
same,binding signal,ELK4,"1.35 fold enrichment (6-mer frequency, TF over GST control)"
same,binding signal,ETV2,"1.61 fold enrichment (6-mer frequency, TF over GST control)"
same,binding signal,ELF3,"1.54 fold enrichment (6-mer frequency, TF over GST control)"
same,binding signal,CRX,"1.15 fold enrichment (6-mer frequency, TF over GST control)"
same,binding signal,ETV1,"1.42 fold enrichment (6-mer frequency, TF over GST control)"
